Measured values reported in PubChem BioAssay AID588849 (Broad Institute, 2011).
Entries with a potency or affinity are not part of this list. Active and inactive are the calls of the source. The rule behind the calls is not given here.

Biological target: CAAX prenyl protease 2 (Homo sapiens) (UniProt Q9Y256)
Test: human Rce1 protease inhibitors, dose response, biochemical, yeast membranes, quenched-peptide fluorescence, cherry-pick (AID 588849)
Settings: yeast membrane fractions expressing human Rce1, quenched-peptide fluorescence, 4 h; series mostly up to 10 µM

Sequence of CAAX prenyl protease 2 (Homo sapiens) (Q9Y256 whole entry, looked up): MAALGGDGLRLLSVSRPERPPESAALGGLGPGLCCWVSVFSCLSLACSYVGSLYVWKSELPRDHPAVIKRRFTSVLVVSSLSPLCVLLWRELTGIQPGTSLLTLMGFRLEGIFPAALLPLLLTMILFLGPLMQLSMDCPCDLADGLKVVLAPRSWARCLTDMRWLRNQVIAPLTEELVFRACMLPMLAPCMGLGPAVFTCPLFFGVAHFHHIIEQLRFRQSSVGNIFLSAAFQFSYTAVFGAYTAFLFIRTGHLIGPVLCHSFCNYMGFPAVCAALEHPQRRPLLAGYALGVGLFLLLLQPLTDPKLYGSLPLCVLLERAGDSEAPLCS

Row | SMILES | outcome
1 | Cc1ccc(OCCn2c3ccccc3n3nc(C)c(=O)nc23)cc1 | inactive
2 | CC(C)c1cc(=O)oc2c3c4c(cc12)CCCN4CCC3 | inactive
3 | O=C(Nc1ccc(F)cc1)Oc1ccccc1N1CCOCC1 | inactive
4 | CC(=O)c1ccc(-c2ccc(C(=O)N3CCC(C(N)=O)CC3)o2)cc1 | inactive
5 | CCOc1cccc(-c2c(C(=O)N/N=C/c3c(F)cccc3Cl)nnn2-c2nonc2N)c1 | inactive
6 | Cc1cc(C)cc(Nc2nc(-c3ccc(S(=O)(=O)N4CCCC4)cc3)cs2)c1 | inactive
7 | Nc1nc2c(ncn2COC(CO)CO)c(=O)[nH]1 | inactive
8 | Cc1cc2cc(C#N)c(NCCNC(=S)NCCCN3CCOCC3)nc2cc1C | inactive
9 | O=C(Nc1ccccc1N1CCOCC1)C1CCN(S(=O)(=O)c2ccc(F)cc2)CC1 | inactive
10 | CCn1cc(/C=C(\NC(=O)c2ccccc2F)C(=O)N2CCOCC2)c2ccccc21 | inactive
11 | COc1ccc(CC(=O)OCC(=O)Nc2ccc(Br)cc2)cc1 | inactive
12 | N=c1c2c(ncn1Cc1ccco1)Oc1ccc3ccccc3c1C2c1ccccc1 (stereo unspecified) | inactive
13 | Cc1cc(Cl)c2oc(C(=O)N3CCN(C(=O)c4ccco4)CC3)c(C)c2c1 | inactive
14 | COc1cccc(-c2ccc(-c3noc(-c4ccccc4F)n3)c(OC)n2)c1 | inactive
15 | O=C(CSc1nc2ccccc2s1)N1N=C(c2cccs2)CC1c1ccc(F)cc1 (stereo unspecified) | inactive
16 | CCCCNC(=S)NNC(=O)CCn1cc(C)cn1 | inactive
17 | CCCOc1ccccc1C(=O)NCCCC(=O)O | inactive
18 | Nc1nnc(-c2ccncc2)s1 | inactive
19 | CCC(C)Sc1cc(-c2nc3ccccn3c2NC2CCCCC2)ccc1OC (stereo unspecified) | inactive
20 | N/C(Cc1ccc([N+](=O)[O-])cc1)=N\OC(=O)c1ccc2ccccc2c1 | inactive
21 | Cc1cc2nn(-c3cccc4ccccc34)nc2cc1NC(=O)c1cccs1 | inactive
